Shown are actives, neighbours in structure and some others; about 11% of the full set was active somewhere.
Sm TGR block – qHTS Assay for the Inhibitors of Schistosoma Mansoni Peroxiredoxins; purified TGR, DTNB reduction, TNB absorbance 405 nm; AID 485364, 2010; 3% of 360,000 active; Schistosoma mansoni thioredoxin glutathione reductase (TGR), Q962Y6; Potency, µM (doses to about 114 µM), without a hit: at the highest dose activity change, negative = inhibition, most hits filed as inhibitors; further: on the % scale 0 is the no-effect control and ±100 the full control effect; nearly all actives have a fitted effect of over 60% in size
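Kinetic colorimetric format: TGR-catalysed, NADPH-driven DTNB reduction monitored via TNB absorbance. Enzyme dispensed at 20 nM; compound exposure 15 min at room temperature before reaction start.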
NS1 function inh – qHTS Assay for Inhibitors of Influenza NS1 Protein Function. Potency, µM (doses to about 46.1 µM), for inactives: at the top dose activity, positive = more growth. 0.4% of 270,000 active; calls by dose curve; further: actives are rising curves; nearly all actives have a fitted effect of over 50% in size
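In this qHTS, NS1 from influenza A is expressed in budding yeast, where it slows growth. Cells are switched from glucose to 2% galactose medium (pH 6.0, -URA), treated with compound, and growth recovery is read at OD600.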
Pf growth 96h – Primary qHTS for delayed death inhibitors of the malarial parasite plastid, 96 hour incubation. P. falciparum luciferase reporter growth, 96 h. Potency, µM (highest dose often 28.7 µM), inactives show at the highest dose activity change, negative = inhibition, actives largely listed as inhibitors. 6.9% of 320,000 active. AID 504834, 2011; further: on the % scale 0 is the no-effect control and ±100 the full control effect
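Two-generation exposure (96 h) targets delayed-death phenotype. Reporter parasites carrying integrated firefly luciferase, in red cells at 2% hematocrit and 0.05% parasitemia final, kept at 37 C, 5% CO2; luminescence loss indicates inhibition.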
AMA1-RON2 inh – qHTS for Inhibitors of AMA1-RON; Towards Development of Antimalarial Drug Lead: Primary Screen | Plasmodium falciparum AMA1 (3D7) - RON2 peptide interaction | AlphaScreen AMA1-biotinylated RON2 peptide binding | Potency, µM (highest dose often 58.2 µM), for inactives: at the top dose activity change, negative = inhibition, hits mostly inhibitors | 0.2% of 360,000 active | AID 720542, 2013;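 further: 0% = vehicle wells and -100% = peptide control; nearly all actives have a fitted effect of over 45% in size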
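AMA1 (3D7) with his tag at 25 nM final met compounds first, then biotinylated RON2 peptide at 25 nM; detection used donor plus acceptor beads, 10 µg/mL apiece, read by AlphaScreen after 30 min at room temperature.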
Pf growth 48h – Primary qHTS for delayed death inhibitors of the malarial parasite plastid, 48 hour incubation. 5.9% of 310,000 active. Potency, µM (titrated, usually from 28.7 µM), without a hit: at the highest dose activity change, negative = inhibition, usual class: inhibitors. AID 504832, 2011. P. falciparum luciferase growth in erythrocytes, 48 h; further: on the % scale 0 is the no-effect control and ±100 the full control effect
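Parasite viability was followed by luminescence of a genomically integrated firefly luciferase. Cultures held 0.1% parasitemia at 2% hematocrit (final), incubated under 5% CO2 at 37 C.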
Numbers without * were called inactive; ? = inconclusive; · = no result given; [ ] = remark or other dose. Unless noted, the call rests on the fitted dose curve; in most records, active means well fitted curve in the direction sought with a large enough effect; inconclusive means small, poorly fitted or top-dose-only effect, or another doubt; inactive means no such curve, though single readings can be large; an effect the other way counts as inactive or inconclusive. Potency means the concentration at half of the fitted maximal effect.

SMILES	Sm TGR block	NS1 function inh	Pf growth 96h	AMA1-RON2 inh	Pf growth 48h
CCCNC(=O)C1CC2Cn3c(nc4ccccc43)C2N1C (centres undefined)	40µM*	·	66%	-11%	-24%
CC(C)(C)n1nc2c(c1NC(=O)COc1ccc(Cl)cc1)CSC2	-12%	-34%	4.7µM*	-5%	?
O=C1CC[C@@H](CN(Cc2ccccn2)Cc2nc(Cc3cccc(C(F)(F)F)c3)no2)N1	0%	-3%	26%	110%	-4%
CC(C)n1cnc(S(=O)(=O)N2CCCC(C(=O)NCc3ccccc3Cl)C2)c1 (centres undefined)	0%	·	·	·	·
COc1ccc2cc(C(C)C(=O)N3CCC(C(N)=O)CC3)ccc2c1 (centres undefined)	1%	0%	24%	-12%	4%
COc1ccc(NC(=O)CN(C)C(=O)c2ccc(-c3cccc(C(F)(F)F)c3)o2)cc1	-31%	15%	0.37µM*	-15%	?
COc1ccc(C2C(C(=O)OC3CCCCC3)=C(C)Nc3nnnn32)c(OC)c1OC (centres undefined)	-5%	-17%	5%	6%	9.3µM*
CN(Cc1ccccc1)c1ncnc2ccc(Br)cc12	-2%	-35%	59%	12%	?
COc1ccc(CC(=O)N(Cc2ccccc2)c2cccc(C)c2)cc1OC	5%	-11%	10µM*	-4%	?
CCOc1cccc(-c2c(C(=O)N/N=C/c3ccc(C)s3)nnn2-c2nonc2N)c1	-8%	18%	15µM*	34%	?
O=C(O)C1C2C=CC(O2)C1C(=O)Nc1ccccc1C(F)(F)F (centres undefined)	8.9µM*	0%	-2%	-2%	·
Cc1nonc1NC(=O)c1ccc(Cl)c(S(=O)(=O)N2CCCCC2)c1	10%	-7%	2.6µM*	6%	-6%
COc1cc(/C=C2\SC(c3ccc(C)cc3)=NC2=O)cc(OC)c1O	-26%	25%	?	23%	?
COc1cc(N2CCCC2)c(OC)cc1/C=C(/C#N)c1cccc(F)c1	32%	11%	·	?	10µM*
CCN(CC)S(=O)(=O)c1cccc(-c2nnc(SCC(=O)c3cc(C)n(C4CC4)c3C)o2)c1	-30%	-9%	·	3%	-17%
Cc1cc(NC(=O)c2ccc([N+](=O)[O-])cc2)no1	-2%	35%	?	-15%	61%
CCOC(=O)c1c(OCC)[nH]c2c1cc(O)c1ccccc12	6%[11.4 µM]	-11%	-25%	15µM*	·
CN(CCOc1ccccc1)CC(=O)Nc1ccc(Cl)c(S(=O)(=O)N(C)C)c1	7%	·	9.3µM*	7%	-19%
CN(c1ccc(C(=O)NC2CC2)cc1)S(=O)(=O)c1ccccc1	-14%	-3%	·	4%	4.7µM*
Cc1c(OC(C)C(=O)O)ccc2c3c(c(=O)oc12)CCCC3 (centres undefined)	-12%	9%	10µM*	-5%	-1%
O=c1c2cc(NC(=S)NCc3cccnc3)ccc2nc2n1CCCCC2	56µM*	14%	4%	8%	42%
COC(=O)Cn1c(=NC(=O)c2ccc(S(=O)(=O)N3CCOCC3)cc2)sc2cc(S(N)(=O)=O)ccc21	1%	5%	?	13%	?
Cc1ccc(NC(=O)C(C)N2CCc3ccccc3C2)cc1 (centres undefined)	-1%	1%	28%	18%	23%
CN(Cc1nc(-c2ccccc2)no1)C(=O)c1ccco1	4%	-4%	-3%	?	38%
O=C(Nc1cccc(S(=O)(=O)N2CCOCC2)c1)c1cc(S(=O)(=O)N2CCOCC2)c(Cl)cc1Cl	·	·	·	1%	·
SMILES	Sm TGR block	NS1 function inh	Pf growth 96h	AMA1-RON2 inh	Pf growth 48h
CCOC(=O)c1cc(-c2ccccc2)n(-c2cccc(C(=O)N(C)c3ccc(C)cc3)c2)c1C	11%	·	·	·	·
O=C(c1nn2c(C(F)(F)F)cc(-c3ccco3)nc2c1Br)N1CCCc2ccccc21	35µM*	-16%	38%	-6%	?
COc1ccc(C2C3=C(CCCC3=O)N(CC(=O)O)C3=C2C(=O)CCC3)cc1Cl	50µM*	19%	-17%	-1%	37%
Cc1ccc(-c2nnc(NCc3nc4ccccc4[nH]3)c3ccccc23)cc1S(=O)(=O)N1CCCCC1	0%	?	13µM*	26%	?
CC(=O)Nc1cccc(NC(=O)CSc2ccc(-c3cccnc3)nn2)c1	6%	·	-29%	1%	?
Cn1c(SCC(=O)N2CCCCC2)nnc1-c1ccc(S(=O)(=O)N2CCOCC2)cc1	5%	-3%	13µM*	7%	-1%
Cc1[nH]n(-c2ccccc2)c(=O)c1C=Nc1ccc2[nH]c(=O)[nH]c2c1	10%	18%	22%	-18%	2%
CC(C)(C)c1ccc(C(=O)CC(=O)c2cc(Cl)ccc2O)cc1	6%	-6%	·	57%	4.7µM*
COc1cc(NC(=O)C2CCC(CNc3c(N4CCCCC4)c(=O)c3=O)CC2)cc(OC)c1 (centres undefined)	3%	-37%	5%	-3%	12µM*
COc1ccc(Nc2ccc(S(=O)(=O)N3CCCCCC3)cc2[N+](=O)[O-])cc1	9%	17%	?	?	-17%
Cn1c(=O)c2ncn(CC(=O)N=Nc3c(O)[nH]c4ccccc34)c2n(C)c1=O	2%	·	34%[1.15 µM]	·	12µM*
Cc1c(C(=O)N2CCCCCC2)c(S(=O)(=O)NCc2ccccc2)c(C)n1C	1%	·	·	·	·
Cc1ccc(NCC(=O)N/N=C\c2ccc([N+](=O)[O-])o2)cc1	?	-14%	5.2µM*	?	?
COc1ccc(-c2cc3c(=O)n(CC(=O)Nc4ccc(Br)c(C)c4)ccn3n2)cc1OC	1%	·	·	·	·
COc1ccc(-c2c[n+]3c4n2CCCCC4=C(c2ccccc2)C3)cc1	-1%	-22%	6.6µM*	20%	?
Cc1ccc(S(=O)(=O)N2CCN(C(=O)N3CCCC3)CC2)cc1	-1%	-2%	-8%	18%	-4%
C=CCNC(=O)CN1CCC(O)(c2ccccc2)CC1	1%	1%	?	-2%	28%
O=C(CSc1ccccc1)NCC1(N2CCCCC2)CCCCC1	4%	·	?	-12%	-2%
O=C(COC(=O)c1ccc(O)cc1)Nc1cccc(S(=O)(=O)NC2=NCCC2)c1	-11%	·	6.6µM*	-6%	?
Cc1ccc(F)cc1NC(=O)CN1CCN(Cc2ccccc2)CC1	-4%	0%	-16%	4%	·

Screening data as filed in PubChem.
